About 2,000 (36%) of roughly 5,500 compounds were called active. About 18% were inconclusive and are not listed. Rule as the data show it: active = normalized growth mostly below about 0.91 (no sharp cut-off); inconclusive = no clear call, values can overlap the other calls; inactive = mostly above about 0.92. This is one part of the list.
Test: chemical genetic growth profiling, strain panel (AID 1159580);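 also: tested at 20 µM; growth read once vehicle control cultures reached saturation at 30 °C; 1 = growth at the plate median or of vehicle wells; lower values mean less growth of the strain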
Conditions: growth OD

Measured: normalized growth

CNC(=O)CSP(=S)(OC)OC
inactive: S. cerevisiae deletion strains, locus YJR075W, strain HOC1, hits give low values 1.02 | S. cerevisiae deletion strains, locus YKL009W, strain mrt4, hits give low values 1 | S. cerevisiae deletion strains, locus YKL068W, hits give low values 1.01 | S. cerevisiae deletion strains, locus YKL085W, strain MDH1 (second series), hits give low values 1.01 | S. cerevisiae deletion strains, locus YKL085W, strain MDH1, hits give low values 1.01 | S. cerevisiae deletion strains, locus YKL160W, strain elf1, hits give low values 1.01 | S. cerevisiae deletion strains, locus YKL190W, strain CNB1, hits give low values 0.979 | S. cerevisiae deletion strains, locus YKR001C, strain vps1, hits give low values 1.02 | S. cerevisiae deletion strains, locus YKR026C, strain gcn3, hits give low values 1.01 | S. cerevisiae deletion strains, locus YKR091W, strain srl3, hits give low values 1.02 | S. cerevisiae deletion strains, locus YLL001W, strain dnm1, hits give low values 1.01 | S. cerevisiae deletion strains, locus YLL026W, hits give low values 1.02 | S. cerevisiae deletion strains, locus YLL041C, strain sdh2, hits give low values 1.03 | S. cerevisiae deletion strains, locus YLR027C, strain aat2, hits give low values 1.01 | S. cerevisiae deletion strains, locus YLR039C, strain RIC1, hits give low values 0.993 | S. cerevisiae deletion strains, locus YLR058C, strain SHM2, hits give low values 1.01 | S. cerevisiae deletion strains, locus YLR102C, strain apc9, hits give low values 1.02 | S. cerevisiae deletion strains, locus YLR113W, strain HOG1, hits give low values 0.997 | S. cerevisiae deletion strains, locus YLR221C, strain rsa3, hits give low values 1.03 | S. cerevisiae deletion strains, locus YLR258W, strain gsy2, hits give low values 1.03 | S. cerevisiae deletion strains, locus YLR262C, strain YPT6 (second series), hits give low values 1.05 | S. cerevisiae deletion strains, locus YLR262C, strain YPT6, hits give low values 0.999 | S. cerevisiae deletion strains, locus YLR268W, strain sec22, hits give low values 1.01 | S. cerevisiae deletion strains, locus YLR320W, strain mms22, hits give low values 1.02 | S. cerevisiae deletion strains, locus YLR330W, strain CHS5, hits give low values 1.01 | S. cerevisiae deletion strains, locus YLR342W, strain FKS1 (second series), hits give low values 1.04 | S. cerevisiae deletion strains, locus YLR342W, strain FKS1, hits give low values 1.02 | S. cerevisiae deletion strains, locus YLR357W, strain rsc2, hits give low values 0.986 | S. cerevisiae deletion strains, locus YLR370C, strain arc18, hits give low values 1.03 | S. cerevisiae deletion strains, locus YLR371W, strain rom2, hits give low values 1.02 | S. cerevisiae deletion strains, locus YLR384C, strain iki3, hits give low values 1.04 | S. cerevisiae deletion strains, locus YLR418C, strain cdc73, hits give low values 1.01 | S. cerevisiae deletion strains, locus YML016C, strain PPZ1, hits give low values 1 | S. cerevisiae deletion strains, locus YML032C, strain rad52, hits give low values 1.03 | S. cerevisiae deletion strains, locus YML120C, strain ndi1, hits give low values 1.02 | S. cerevisiae deletion strains, locus YML124C, strain tub3, hits give low values 1.02 | S. cerevisiae deletion strains, locus YMR058W, strain fet3, hits give low values 1.01 | S. cerevisiae deletion strains, locus YMR078C, strain ctf18, hits give low values 1.02 | S. cerevisiae deletion strains, locus YMR125W, strain sto1, hits give low values 1.02 | S. cerevisiae deletion strains, locus YMR129W, hits give low values 1.01 | S. cerevisiae deletion strains, locus YMR205C, strain PFK2, hits give low values 1.01 | S. cerevisiae deletion strains, locus YMR223W, strain ubp8, hits give low values 1.02 | S. cerevisiae deletion strains, locus YMR231W, strain pep5, hits give low values 1.01 | S. cerevisiae deletion strains, locus YMR263W, strain SAP30, hits give low values 1.02 | S. cerevisiae deletion strains, locus YMR307W, strain GAS1, hits give low values 1.03 | S. cerevisiae deletion strains, locus YNL067W, strain RPL9B, hits give low values 1.01 | S. cerevisiae deletion strains, locus YNL071W, strain lat1, hits give low values 1 | S. cerevisiae deletion strains, locus YNL128W, strain TEP1, hits give low values 1.01 | S. cerevisiae deletion strains, locus YNL153C, strain GIM3, hits give low values 1.01 | S. cerevisiae deletion strains, locus YNL183C, strain NPR1, hits give low values 0.982 | S. cerevisiae deletion strains, locus YNL209W, strain ssb2, hits give low values 0.999 | S. cerevisiae deletion strains, locus YNL233W, strain BNI4, hits give low values 0.991 | S. cerevisiae deletion strains, locus YNL248C, strain rpa49, hits give low values 1.02 | S. cerevisiae deletion strains, locus YNL250W, strain rad50, hits give low values 1.02 | S. cerevisiae deletion strains, locus YNL271C, strain bni1, hits give low values 1.02 | S. cerevisiae deletion strains, locus YNL298W, strain CLA4, hits give low values 1.02 | S. cerevisiae deletion strains, locus YNL307C, strain MCK1, hits give low values 1.04 | S. cerevisiae deletion strains, locus YNL322C, strain KRE1 (second series), hits give low values 1 | S. cerevisiae deletion strains, locus YNL322C, strain KRE1, hits give low values 1.01 | S. cerevisiae deletion strains, locus YNR049C, strain mso1, hits give low values 1.02 | S. cerevisiae deletion strains, locus YNR052C, strain pop2, hits give low values 1.02 | S. cerevisiae deletion strains, locus YOL006C, strain TOP1, hits give low values 1.05 | S. cerevisiae deletion strains, locus YOL012C, strain htz1 1.12 | S. cerevisiae deletion strains, locus YOL147C, strain pex11, hits give low values 1.01 | S. cerevisiae deletion strains, locus YOR001W, strain rrp6, hits give low values 1.02 | S. cerevisiae deletion strains, locus YOR061W, strain CKA2, hits give low values 1.01 | S. cerevisiae deletion strains, locus YOR069W, strain VPS5, hits give low values 1 | S. cerevisiae deletion strains, locus YOR070C, strain gyp1, hits give low values 1.02 | S. cerevisiae deletion strains, locus YOR080W, strain dia2, hits give low values 1.02 | S. cerevisiae deletion strains, locus YOR083W, strain WHI5, hits give low values 1.01 | S. cerevisiae deletion strains, locus YOR106W, strain vam3, hits give low values 1.01 | S. cerevisiae deletion strains, locus YOR136W, strain idh2, hits give low values 1.01 | S. cerevisiae deletion strains, locus YOR144C, strain elg1, hits give low values 1.02 | S. cerevisiae deletion strains, locus YOR184W, strain ser1, hits give low values 1.04 | S. cerevisiae deletion strains, locus YOR231W, strain MKK1, hits give low values 1.04 | S. cerevisiae deletion strains, locus YOR265W, strain rbl2, hits give low values 1.03 | S. cerevisiae deletion strains, locus YOR270C, strain vph1, hits give low values 1.05 | S. cerevisiae deletion strains, locus YOR290C, strain snf2, hits give low values 1.03 | S. cerevisiae deletion strains, locus YOR316C, strain cot1, hits give low values 1.03 | S. cerevisiae deletion strains, locus YPL051W, strain arl3, hits give low values 1.01 | S. cerevisiae deletion strains, locus YPL055C, strain LGE1, hits give low values 1 | S. cerevisiae deletion strains, locus YPL078C, strain atp4, hits give low values 1.01 | S. cerevisiae deletion strains, locus YPL106C, strain sse1, hits give low values 1 | S. cerevisiae deletion strains, locus YPL240C, strain hsp82, hits give low values 1.02 | S. cerevisiae deletion strains, locus YPL241C, strain CIN2, hits give low values 1.02 | S. cerevisiae deletion strains, locus YPL256C, strain CLN2, hits give low values 1.05 | S. cerevisiae deletion strains, locus YPR119W, strain clb2, hits give low values 1.02 | S. cerevisiae deletion strains, locus YPR141C, strain kar3, hits give low values 1.02 | S. cerevisiae deletion strains, locus YPR163C, strain tif3, hits give low values 1.02 | S. cerevisiae deletion strains, locus YPR167C, strain met16, hits give low values 1.02 | S. cerevisiae deletion strains, strain wtn01, hits give low values 1.02 | S. cerevisiae strains, strain wild type, hits give low values 1.02
